Experiment [1] deals with Cell division control protein 42 homolog (Homo sapiens) (UniProt P60953). Kind of experiment: activated mutant Cdc42 GTP-binding inhibitors, dose response, biochemical, multiplex bead flow cytometry, Bodipy-FL-GTP (AID 1333).
For experiment [2] the target is unchanged. Description: wildtype Cdc42 GTP-binding inhibitors, dose response, biochemical, multiplex bead flow cytometry, Bodipy-FL-GTP (AID 1334;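 active means fitted half-maximal concentration within the tested range, moderate curve steepness, significant signal drop, and little compound fluorescence or bead-linkage interference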). The note with it: bead-based flow cytometry, Bodipy-FL-GTP binding to GST-Cdc42; at 100 µM (top of the series) unless noted. Background: A flow cytometer gives signals particle by particle.
Experiment [3] deals with GTPase HRas (Homo sapiens) (UniProt P01112). Description: inhibitors of GTP binding to wildtype Ras, dose response, biochemical, multiplex bead flow cytometry (AID 1335;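 active means fitted half-maximal concentration within 10 nM to 100 µM, steepness 0.5 to 2, significant signal drop, low assay interference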). The settings on record: bead-based flow cytometry, Bodipy-GTP binding to GST-Ras; at 100 µM (top of the series) unless noted.
Experiment [4] relates to Ras-related protein Rab-7a (dog), GTP binding. Description: Rab7 GTP binding inhibitors, potency, dose response, biochemical, wildtype, multiplex bead flow cytometry (AID 1336; call rule not given here).
The target in experiment [5] is Ras-related C3 botulinum toxin substrate 1 (Homo sapiens) (UniProt P63000). Kind of experiment: wildtype Rac1 GTP binding inhibitors, dose response, biochemical, multiplex bead flow cytometry (AID 1340;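 active means dose curve with midpoint inside tested range, moderate steepness, plateau gap beyond fit error, low compound glow and bead-link interference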). The settings on record: GST-Rac1 beads, Bodipy-FL-GTP binding; at 100 µM (top of the series) unless noted.
In experiment [6] the target is GTPase HRas (Homo sapiens) (UniProt P01112). Description: activated Ras mutant GTP binding inhibitors, dose response, biochemical, multiplex bead flow cytometry (AID 1341;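 active means dose-response curve with midpoint inside the tested range, moderate steepness, significant amplitude and little compound fluorescence or bead-attachment interference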;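 further: GST-tagged constitutively activated Ras mutant immobilized on beads and multiplexed with other GTPases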).

For part of these data: Measured potencies and affinities stand elsewhere. Activity calls are given as the source filed them.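 How the source made its calls, unless noted: active means fitted half-maximal concentration within the tested dose range, moderate curve steepness, a statistically real signal drop, and little compound fluorescence or tag-binding interference; inactive means the rest.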

Chain of Cell division control protein 42 homolog (Homo sapiens) (P60953 whole entry, looked up): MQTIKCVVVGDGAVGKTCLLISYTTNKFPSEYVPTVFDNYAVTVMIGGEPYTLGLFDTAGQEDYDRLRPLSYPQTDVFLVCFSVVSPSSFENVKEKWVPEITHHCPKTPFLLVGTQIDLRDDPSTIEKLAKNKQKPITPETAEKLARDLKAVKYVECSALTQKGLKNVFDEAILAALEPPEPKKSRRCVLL
Chain of GTPase HRas (Homo sapiens) (P01112 whole entry, looked up): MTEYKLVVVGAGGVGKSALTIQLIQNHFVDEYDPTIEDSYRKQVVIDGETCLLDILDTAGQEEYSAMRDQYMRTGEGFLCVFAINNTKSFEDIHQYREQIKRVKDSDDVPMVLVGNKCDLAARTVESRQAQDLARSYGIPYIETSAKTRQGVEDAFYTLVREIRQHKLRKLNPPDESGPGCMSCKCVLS

Consider `Cc1cc(N=NC(=O)c2ccccc2O)c2ccccc2c1O`, for which the call in experiment [1], in experiment [4] and in experiment [6] was inactive. The fluorescence, percent of control (lower = inhibition) in experiment [2] worked out at 36.1%. In addition, the GTP binding, percent of control in experiment [3] was 85.2%. In experiment [5], this molecule returned a GTP binding signal, raw median fluorescence (lower = inhibition) (MCF (arbitrary fluorescence units)) of 243.
With `COC(=O)c1cccnc1SCc1ccccc1`, the molecule was called inactive in experiment [1], in experiment [4] and in experiment [6]. In addition, the fluorescence, percent of control (lower = inhibition) in experiment [2] amounted to 46%. The GTP binding, percent of control in experiment [3] worked out at 61.1%. The GTP binding signal, raw median fluorescence (lower = inhibition) (MCF (arbitrary fluorescence units)) in experiment [5] was 184.
Consider `c1ccc(CN2CCN(CCOCCOc3cccc4ccccc34)CC2)cc1`, for which the molecule was classed as inactive in experiment [1], in experiment [4] and in experiment [6]. The fluorescence, percent of control (lower = inhibition) in experiment [2] worked out at 28.9%. Also, the GTP binding, percent of control in experiment [3] amounted to 79%. The molecule also came in with a GTP binding signal, raw median fluorescence (lower = inhibition) (MCF (arbitrary fluorescence units)) in experiment [5] of 234.
For the molecule `COc1ccc(S(=O)(=O)N2CCCCC2)cc1NC(=O)c1ccc([N+](=O)[O-])o1`, the molecule was called inactive in experiment [1], in experiment [4] and in experiment [6]. The fluorescence, percent of control (lower = inhibition) in experiment [2] is 32.3%. For the same molecule, the GTP binding, percent of control in experiment [3] was found to be 73.3%. This molecule also gave a GTP binding signal, raw median fluorescence (lower = inhibition) (MCF (arbitrary fluorescence units)) in experiment [5] of 172.
With `Cc1ccc(C(C)C)c(OCCn2cc(C(=O)O)c3ccccc32)c1`, the outcome in experiment [1], in experiment [4] and in experiment [6] was inactive. Further, the fluorescence, percent of control (lower = inhibition) in experiment [2] was 66.7%. For the same molecule, in experiment [3], the GTP binding, percent of control amounted to 86.3%. The molecule further had a GTP binding signal, raw median fluorescence (lower = inhibition) (MCF (arbitrary fluorescence units)) in experiment [5] of 44.5.
Turning to `Cc1ccc(S(=O)(=O)c2cc3c(=O)n4ccccc4nc3n(C)c2=N)cc1`, the molecule was classed as inactive in experiment [1], in experiment [4] and in experiment [6]. Further, the fluorescence, percent of control (lower = inhibition) in experiment [2] is 31.2%. In experiment [3], this molecule returned a GTP binding, percent of control of 65.8%. Also, in experiment [5], the GTP binding signal, raw median fluorescence (lower = inhibition) (MCF (arbitrary fluorescence units)) came out at 158.
Regarding `O=C(CCc1ccccn1)N1CCCC(CNS(=O)(=O)c2cccs2)C1` (stereo not given), the outcome in experiment [1], in experiment [4] and in experiment [6] was inactive. In experiment [2], the fluorescence, percent of control (lower = inhibition) is 36.9%. The molecule further came in with a GTP binding, percent of control in experiment [3] of 82.7%. In experiment [5], the GTP binding signal, raw median fluorescence (lower = inhibition) (MCF (arbitrary fluorescence units)) stood at 279.
Consider `Cc1nc2ncccn2c1-c1csc(Nc2ccc(O)cc2)n1`, for which the outcome in experiment [1], in experiment [4] and in experiment [6] was inactive. Besides, the fluorescence, percent of control (lower = inhibition) in experiment [2] worked out at 20.9%. The GTP binding, percent of control in experiment [3] turned out to be 46.8%. In experiment [5], this molecule registered a GTP binding signal, raw median fluorescence (lower = inhibition) (MCF (arbitrary fluorescence units)) of 106.
On to `O=c1c2ccccc2nc2c3ccccc3c(NCc3ccccn3)nn12`, for which the result in experiment [1], in experiment [4] and in experiment [6] was inactive. For the same molecule, in experiment [2], the fluorescence, percent of control (lower = inhibition) worked out at 33.4%. Moreover, the GTP binding, percent of control in experiment [3] amounted to 68.8%. In addition, in experiment [5], the GTP binding signal, raw median fluorescence (lower = inhibition) (MCF (arbitrary fluorescence units)) stood at 167.
For `Cc1cc(OCCn2cc(C(=O)O)c3ccccc32)ccc1Cl`, the outcome in experiment [1], in experiment [4] and in experiment [6] was inactive. Further, in experiment [2], the fluorescence, percent of control (lower = inhibition) turned out to be 58.3%. The molecule further displayed a GTP binding, percent of control in experiment [3] of 84.4%. In experiment [5], this molecule yielded a GTP binding signal, raw median fluorescence (lower = inhibition) (MCF (arbitrary fluorescence units)) of 28.3.
Take `Cc1cccn2c(=O)c(/C=C3\SC(=S)N(CC(C)C)C3=O)c(NCCCOC(C)C)nc12`: the molecule was called inactive in experiment [1], in experiment [4] and in experiment [6]. The fluorescence, percent of control (lower = inhibition) in experiment [2] is 58.1%. This molecule also yielded a GTP binding, percent of control in experiment [3] of 191%. Further, in experiment [5], the GTP binding signal, raw median fluorescence (lower = inhibition) (MCF (arbitrary fluorescence units)) was determined as 209.
On to `CN(C)S(=O)(=O)c1ccc(C(=O)NNc2nc(-c3ccccc3)c3cc(Br)ccc3n2)cc1`, for which the molecule was called inactive in experiment [1], in experiment [4] and in experiment [6]. Further, in experiment [2], the fluorescence, percent of control (lower = inhibition) came to 31.2%. This molecule also showed a GTP binding, percent of control in experiment [3] of 71.7%. Further, in experiment [5], the GTP binding signal, raw median fluorescence (lower = inhibition) (MCF (arbitrary fluorescence units)) stood at 166.
Take `CCOC(=O)CNC(=O)c1cccnc1SCCc1ccccc1`: the result in experiment [1], in experiment [4] and in experiment [6] was inactive. In addition, the fluorescence, percent of control (lower = inhibition) in experiment [2] worked out at 46.7%. In addition, in experiment [3], the GTP binding, percent of control worked out at 125%. Also, the GTP binding signal, raw median fluorescence (lower = inhibition) (MCF (arbitrary fluorescence units)) in experiment [5] is 65.
With `CCN(CC)c1ccc(/C=c2\sc3nnc(-c4ccccc4Cl)n3c2=O)cc1`, the call in experiment [1], in experiment [4] and in experiment [6] was inactive. Also, the fluorescence, percent of control (lower = inhibition) in experiment [2] amounted to 117%. In experiment [3], this molecule gave a GTP binding, percent of control of 128%. In addition, the GTP binding signal, raw median fluorescence (lower = inhibition) (MCF (arbitrary fluorescence units)) in experiment [5] amounted to 225.
Take `CNc1ncc(C(=O)c2ccc(Br)cc2)s1`: the molecule was classed as inactive in experiment [1], in experiment [4] and in experiment [6]. The fluorescence, percent of control (lower = inhibition) in experiment [2] amounted to 37.3%. In experiment [3], the GTP binding, percent of control was 85.2%. The molecule further displayed a GTP binding signal, raw median fluorescence (lower = inhibition) (MCF (arbitrary fluorescence units)) in experiment [5] of 277.

Values taken from PubChem BioAssay.
